Sampled rows, rich in hits. Any-hit rate of the full collection: about 11%.
Pf growth 48h – Primary qHTS for delayed death inhibitors of the malarial parasite plastid, 48 hour incubation. 310,000 compounds, 5.9% hits. P. falciparum luciferase growth in erythrocytes, 48 h. Potency, µM (series often up to 28.7 µM), inactives show at the highest dose activity change, negative = inhibition, most hits filed as inhibitors; note: % is set by controls: 0 for no effect and ±100 for the full control effect
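Here the parasites carry a stable luciferase gene and grow inside erythrocytes in Albumax-based RPMI medium with compound for one erythrocytic cycle. Activity is scored as loss of luminescent signal.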
HCV inhibitor – qHTS Assay for Inhibitors of Hepatitis C Virus (HCV). Huh7.5.1 HCVcc-Cre infection, luciferase reporter, 44 h. Potency, µM (doses to about 41.8 µM), for inactives: top-dose activity change, negative = inhibition, most hits filed as inhibitors. 340,000 compounds, 3.4% hits. AID 651820, 2012; note: % is set by controls: 0 for no effect and ±100 for the full control effect
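Infectious HCV cell culture screen: compound-treated cells (1,000/well, pre-plated 4 h) are infected with HCVcc-Cre at roughly 0.5 moi and grown 44 h. Infection is quantified by luciferase signal after 15 min substrate incubation at room temperature.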
Pf growth 96h – Primary qHTS for delayed death inhibitors of the malarial parasite plastid, 96 hour incubation; Potency, µM (top dose mostly 28.7 µM), for the others: at the top dose activity change, negative = inhibition, actives largely listed as inhibitors; 320,000 compounds, 6.9% hits; AID 504834, 2011; P. falciparum luciferase reporter growth, 96 h; note: % is set by controls: 0 for no effect and ±100 for the full control effect
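Luminescence readout: decreased luciferase signal marks inhibited growth of reporter-expressing P. falciparum in infected red cells (2% hematocrit, 0.05% parasitemia final), exposed to compound two generations (96 h, 37 C, 5% CO2).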
Vaccinia Venus – qHTS for Stage-Specific Inhibitors of Vaccinia Orthopoxvirus: Venus Reporter Primary qHTS | Vaccinia virus Venus reporter expression, fluorescence | Potency, µM (series often up to 36.5 µM), for inactives: at the top dose activity change, negative = inhibition, usual class: inhibitors | 330,000 compounds, 0.46% hits; calls by dose curve; tested in A549 cells; note: % is set by controls: 0 for no effect and ±100 for the full control effect; nearly all actives have a fitted effect of over 30% in size
Vaccinia mCherry – qHTS for Stage-Specific Inhibitors of Vaccinia Orthopoxvirus: mCherry Reporter Primary qHTS; AID 720579, 2013; 310,000 compounds, 0.63% hits; Potency, µM (top dose mostly 36.5 µM), inactives show top-dose activity change, negative = inhibition, most hits filed as inhibitors; Vaccinia virus mCherry reporter infection, fluorescence; calls by dose curve; tested in A549 cells; note: % is set by controls: 0 for no effect and ±100 for the full control effect; nearly all actives have a fitted effect of over 35% in size
NS1 function inh – qHTS Assay for Inhibitors of Influenza NS1 Protein Function; Potency, µM (doses to about 46.1 µM), without a hit: at the top dose activity, positive = more growth; 270,000 compounds, 0.4% hits; AID 2326, 2010; calls by dose curve; note: actives are rising curves; nearly all actives have a fitted effect of over 50% in size
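A cell-based growth assay was used: compounds that relieve NS1-induced slow growth of budding yeast raise OD600. Assay medium was yeast nitrogen base with ammonium sulphate and -URA supplement, pH 6.0, with 2% galactose.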
An asterisk follows results filed as active; i = inactive; ? = inconclusive; . = no result given; [ ] = remark or other dose. Unless noted, calls come from the whole dose curve; as a rule, active = well fitted inhibition curve with a large enough effect; inconclusive = small, poorly fitted or top-dose-only effect, or another doubt; inactive = no such curve, though single readings can be large or run the other way. Potency is the fitted concentration of half-maximal effect.

SMILES | Pf growth 48h | HCV inhibitor | Pf growth 96h | Vaccinia Venus | Vaccinia mCherry | NS1 function inh
Cc1ccccc1NC(=O)Cc1nc(COC(=O)CC(C)c2ccccc2)cs1 (stereo not drawn) | ? | 9.7% | ? | -15.3% | -14.1% | .
CCN1CCCc2cc(CN(CCN3CCOCC3)C(=S)Nc3ccc(OC)c(Cl)c3)ccc21 | ? | -17.1% | 18.5µM* | . | . | .
C/C(=N\NC(=S)NC1CCCCC1)c1ccc(Cl)c(Cl)c1 | 2.33µM* | -0.6% | 4.15µM* | . | . | 6.0%
COc1ccc(-c2[nH]c(-c3ccc(O)cc3)nc2-c2ccccc2)cc1 | . | . | . | -16.0% | -2.9% | .
CSS(=O)(=O)c1cccc2cccnc12 | -12.2% | -3.3% | -6.4% | -7.6% | i | -56.1%
Cc1cc(O)c(CN2CCN(c3ccccc3)CC2)cc1C | 1.47µM* | 16.9% | . | -10.0% | . | 1.4%
Cc1cc(Cl)cc(Cl)c1OCCOc1cccc2cccnc12 | . | ? | 4.15µM* | -23.0% | . | -53.5%
CCN(CC)S(=O)(=O)c1ccc(N2CCOCC2)c(NC(=O)C(=O)c2c(-c3ccccc3)cc3ccccn23)c1 | 6.57µM* | 14.1µM* | . | . | . | 2.3%
O=C(N/N=C/c1cc2c(cc1Br)OCO2)c1c[nH]c2ccccc12 | ? | 22.4µM* | 29.1% | . | . | .
COC(=O)c1ccc2[nH]c(C)cc(=O)c2c1 | -7.4% | 8.8% | 7.4% | -7.3% | i | -1.6%
CN(CC(=O)Nc1ccc(Cl)c(C(F)(F)F)c1)C(=O)c1ccc(S(=O)(=O)N2CCOCC2)cc1 | . | -7.9% | . | . | . | .
O=C(NCCc1cccs1)C1CC(c2cccc(F)c2)=NO1 (stereo not drawn) | ? | 3.55µM* | 1.65µM* | -19.1% | i | -36.2%
O=C(Cc1ccc(Nc2nc3ccc(Br)cc3[nH]2)cc1)NCCc1cccs1 | 1.85µM* | ? | 3.29µM* | ? | -19.7% | 1.2%
NS(=O)(=O)c1cc(C(=O)NNC(=O)c2ccc3c(c2)OCO3)ccc1Cl | . | -2.4% | . | -15.5% | -4.0% | .
O=C(NCC1CC1)c1ccc(Nc2nc3ccc(Br)cc3[nH]2)cc1 | ? | ? | 11.7µM* | -18.7% | -20.9% | 4.3%
CN(C)S(=O)(=O)c1ccc(C(=O)Nc2ccccc2F)cc1 | 10.7% | 10.7% | . | . | . | -0.3%
CC(C)Cn1c(=O)[nH]c2ccccc21 | -3.3% | -19.5% | . | -28.4% | . | -4.4%
Cc1cc(C)cc(C(=O)Nc2cccc(-c3nc4ncccc4o3)c2C)c1 | . | . | . | -8.1% | -14.9% | .
CN1C(C)(C)CC(=NOC(=O)c2ccccc2)CC1(C)C | -20.0% | 9.6% | 10.4µM* | . | . | -2.2%
Cc1ccc(CNC(=O)C2CC(c3cccc([N+](=O)[O-])c3)=NO2)cc1 (stereo not drawn) | 2.62µM* | ? | 42.3% | -22.4% | ? | -7.5%
CCNc1nc(Cl)nc(NCc2ccccc2)n1 | -6.8% | 5.1% | ? | . | . | 10.1%
CC(C)Nc1nc(-c2ccccc2CO)c2sccc2n1 | . | . | . | -22.4% | i | .
Clc1ccc2c(c1)c1ccccc1n2CN1CCOCC1 | 20.2% | ? | . | ? | i[1.46 µM] | -61.6%
C=CCn1c(-c2cccs2)nc2nc3ccccc3nc21 | 19.5% | 17.0% | . | 6.1% | . | -70.5%
Cc1cc(C)c2sc(N(CCN(C)C)C(=O)c3cc(Cl)sc3Cl)nc2c1 | 5.6% | -2.6% | 27.8% | -3.7% | i | .
SMILES | Pf growth 48h | HCV inhibitor | Pf growth 96h | Vaccinia Venus | Vaccinia mCherry | NS1 function inh
CCN(CC)S(=O)(=O)c1ccc2c(c1)nc(SCC(=O)NC1CC1)n2-c1ccccc1OC | 5.86µM* | ? | ? | -7.1% | . | -9.5%
CCN(CC)c1ccc(NC(=O)CN2CCN(S(=O)(=O)c3cc(Cl)ccc3OC)CC2)cc1 | 10.4µM* | ? | . | ? | ? | -11.5%
CCN(CCCc1ccccc1)CCCc1ccccc1 | ? | -12.1%[8.37 µM] | ? | -17.2% | -6.2% | -1.8%
N[C@H](C(=O)O)[C@@H]1CC(Cl)=NO1 | . | . | . | ? | 2µM* | .
COc1ccc([N+](=O)[O-])cc1NC(=O)COC(C)=O | -20.0% | -16.5% | 36.2% | . | . | .
C/C(=N\Nc1nncc2ccccc12)c1ccc(O)cc1 | 167.1% | 7.08µM* | 232.4% | -2.2% | ? | 22.1%
COc1ccc(-c2nc(C#N)c(NCc3cccnc3)o2)cc1OC | ? | -18.9% | 10.4µM* | . | . | 9.0%
CCOC(=O)C1(C(F)(F)F)N=C(C(F)(F)F)Nc2ccc(F)cc21 (stereo not drawn) | 1.4% | 17.6% | ? | -4.9% | 0.2% | 22.0%
COc1ccc(C(O)(C(C)C)C(CN2CCOCC2)c2ccc(Cl)cc2)cc1 (stereo not drawn) | 8.28µM* | ? | 0.0% | . | . | -4.1%
C/C(=N\Nc1ccccn1)c1ccc(C#N)cc1 | -18.4% | -22.0% | -8.4% | -0.7% | -4.9% | .
O=C(CSc1nnc(NC(=O)c2ccccc2F)s1)NCC1CCCO1 (stereo not drawn) | 68.8% | 13.0% | 85.1% | -6.2% | -11.0% | 18.0%
CC(C)n1c(SCC(=O)Nc2ccccc2)nc2c1c(=O)[nH]c(=O)n2C | ? | 14.1% | 13.1µM* | -9.1% | i | 1.7%
COC(=O)c1cc(C(=O)N2CCN(c3ccccc3OC)CC2)cc([N+](=O)[O-])c1 | 6.4% | -25.5% | 37.6% | -15.5% | 2.82µM* | -2.8%
O=S(=O)(Nc1ccc(F)cc1)N1CCOCC1 | 7.8% | 16.9% | 32.5% | -6.0% | -29.5% | ?
O=C(NC1CCCC1)C(c1ccc(Cl)cc1)N(Cc1ccc(F)cc1)C(=O)CCl (stereo not drawn) | -6.9% | ? | -25.3% | -1.4% | i | 2.0%
Cc1ccccc1CC1C(=O)Nc2ccc(Br)cc21 (stereo not drawn) | . | . | . | -9.8% | 4.1% | .
CCC(NS(=O)(=O)c1c(C)[nH]c(=O)[nH]c1=O)C12CC3CC(CC(C3)C1)C2 (stereo not drawn) | 5.2% | 7.5% | ? | -11.7% | -25.5% | -7.3%

Assay outcomes from PubChem BioAssay.
